A3G deaminase = inhibitors of human APOBEC3G DNA deaminase | Q9HC16 | inhibition, % at 20 µM | hit rate 0.28% among 330,000 | recombinant A3G, ssDNA deamination FAM/TAMRA fluorescence;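 active = inhibition of at least 40% at 20 µM, with no more than 30% in the related APOBEC3A deaminase screen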;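 also: plate controls were DMSO wells with A3G for no effect and wells lacking A3G enzyme for full effect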
Target sequence (Q9HC16 whole entry, looked up): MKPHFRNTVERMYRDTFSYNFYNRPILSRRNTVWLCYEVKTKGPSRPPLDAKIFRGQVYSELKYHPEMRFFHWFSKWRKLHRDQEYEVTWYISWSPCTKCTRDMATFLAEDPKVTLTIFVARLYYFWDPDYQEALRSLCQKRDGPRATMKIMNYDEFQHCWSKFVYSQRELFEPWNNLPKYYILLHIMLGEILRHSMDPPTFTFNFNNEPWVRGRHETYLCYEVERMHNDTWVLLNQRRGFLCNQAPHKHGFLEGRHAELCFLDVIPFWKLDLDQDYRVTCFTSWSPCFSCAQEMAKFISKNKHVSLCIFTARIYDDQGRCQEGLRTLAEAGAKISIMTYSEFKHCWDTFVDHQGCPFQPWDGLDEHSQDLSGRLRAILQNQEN
PolyA inhibitor = yeast polyadenylation inhibition. S. cerevisiae SKY197-pL101 polyadenylation reporter, beta-gal luminescence; efflux-impaired pdr1/pdr3 knockout yeast; score 100 = 6 SD above DMSO. activity score, % at 12 µM. hit rate 0.02% among 300,000. AID 1875;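 active = lowest replicate activity score at least 50, where 100 means six control SD above control mean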;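 also: yeast exposed to compound for 9 h at 30 °C; higher score means more reporter readthrough which indicates perturbed polyadenylation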
APOBEC3A inh = inhibitors of human APOBEC3A DNA deaminase. P31941. recombinant A3A, FAM/TAMRA ssDNA deamination fluorescence. hit rate 0.41% among 330,000. inhibition, % at 20 µM;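 active = at least 40% inhibition at 20 µM here, with at most 30% in a related deaminase screen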;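 also: plate controls were A3A with DMSO for no effect and wells lacking A3A enzyme for full effect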
Target sequence (P31941 whole entry, looked up): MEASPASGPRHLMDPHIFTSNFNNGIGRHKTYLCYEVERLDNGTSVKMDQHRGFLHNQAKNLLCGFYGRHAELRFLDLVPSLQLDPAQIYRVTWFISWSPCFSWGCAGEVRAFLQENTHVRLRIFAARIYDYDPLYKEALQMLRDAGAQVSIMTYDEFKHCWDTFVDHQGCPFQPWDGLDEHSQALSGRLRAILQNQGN
NALP1 inh = inhibitors of NALP1 inflammasome in yeast; S. cerevisiae NALP1/ASC/caspase-1 growth, X-gal OD620, 72 h; inhibition, % at 10 µM; hit rate 0.61% among 280,000; in the data active = inhibition mostly above about 24%, no sharp cut-off; inactive = mostly below about 32%
A3G conf = APOBEC3G (human) deaminase inhibition, confirmed | shares compounds with A3G deaminase | recombinant A3G ssDNA deaminase, UDG/FAM-TAMRA fluorescence | inhibition, % at 20 µM | hit rate 72% among 890 | AID 493152;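 active = inhibition reaching a set limit in any replicate at 20 µM, the limit being 80% of the first screen's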
UDG ctr A3G = counter-screen for APOBEC3G inhibitors: E. coli UDG. shares compounds with A3G deaminase. UDG counterscreen, FAM/TAMRA oligo fluorescence. inhibition, % at 20 µM. 710 tested, under 10 active;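 active = compounds giving 40% or more inhibition at 20 µM in any one of the three replicates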;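 also: plate controls were DMSO wells with UDG and oligo for no effect and DMSO wells lacking both for full effect; inhibitors lower the FAM signal released by uracil excision and alkaline cleavage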
Starred values were filed as active, the others as inactive; / = no result given. Shown are actives, neighbours in structure and some others; about 1.2% of the full set was active somewhere.

SMILES	A3G deaminase	PolyA inhibitor	APOBEC3A inh	NALP1 inh	A3G conf	UDG ctr A3G
Cc1cc(-c2n[nH]c(=S)n2CC(C)C)cs1	49.4*	-10.1	1.0	30.8	66.1*	-4.6
S=c1nc(C2COc3ccccc3O2)[nH][nH]1 (stereo not given)	51.7*	10.0	0.7	-6.7	70.9*	-3.4
NC(=Nc1ccccc1)Nc1ccccc1	-7.5	10.6	-2.9	1.4	/	/
COc1cccc(NS(=O)(=O)CC23CCC(CC2=O)C3(C)C)c1 (stereo not given)	1.5	5.8	0.7	-3.6	/	/
O=C(N/N=C/c1cccc(OC2CSC2)c1)c1ccccc1O	73.3*	0.6	-3.6	15.5	-8.0	-4.3
CN(CCC(=O)Nc1ccc(Cl)cc1)Cc1ccccc1	-1.5	-6.2	-2.1	16.5	/	/
CCC1S/C(=N/C(=O)NC2CCCCC2)NC1=O (stereo not given)	-1.1	-17.8	-1.7	-1.8	/	/
Cc1ccc(SSc2cc(C)ccc2N)c(N)c1	79.5*	-4.6	1.6	/	86.2*	/
Cc1cc(Cl)ccc1N=c1ssnc1Cl	61.4*	4.1	2.2	34.1	62.4*	-4.1
CC1CN(C(=O)Cn2cc(S(=O)(=O)CC(=O)N3CCOCC3)c3ccccc32)CC(C)O1 (stereo not given)	-3.2	-17.4	-2.2	2.7	/	/
CC(C)(C)C1CCC2(CC1)NC(=S)N(c1ccccc1)N2 (stereo not given)	48.9*	-2.5	-1.1	0.9	-9.3	-1.4
C[N+]1(CC2COC3(CCCCC3)O2)CCCC1 (stereo not given)	29.3	1.1	32.3	30.1	/	/
c1cncc(-c2nn3c(Cn4cnc5ccccc54)nnc3s2)c1	53.4*	24.6	-0.8	15.7	13.2	3.1
Cc1cc(C)c(S(=O)(=O)N2CCCC(C(=O)N3CCOCC3)C2)c(C)c1 (stereo not given)	-1.5	17.8	6.1	11.2	/	/
CN(C)S(=O)(=O)c1cc(NC(=O)CN2CCN(c3ccc(O)cc3)CC2)ccc1Cl	58.1*	-7.6	-1.6	-0.7	16.5	-5.8
CCOC(=O)c1c(NC(=O)c2ccoc2C)sc(C)c1C	-4.8	-0.4	-1.9	19.3	/	/
Cc1ccc(NC(=O)c2sc3nc(CCl)[nH]c(=O)c3c2C)c(C)c1	/	/	/	9.9	/	/
CC1CCc2c(sc(NC(=O)c3nc4ncccn4n3)c2C#N)C1 (stereo not given)	53.7*	-14.0	2.7	/	40.1*	-1.6
Cc1ccc(C)c(N(CC(=O)NCc2ccccc2)C(=O)c2csnn2)c1	-3.4	-14.4	-3.2	26.7	/	/
CCOC(=O)c1cc(-c2ccccc2)sc1NC(=O)c1ccc(OC)c(OC)c1	56.9*	9.8	0.6	21.5	47.1*	-2.5
O=C(/N=C1\NC(=O)C(F)(C(F)(F)F)S1)NC1CCCCC1 (stereo not given)	49.7*	1.5	0.2	5.7	47.6*	2.8
CCn1c(CCCCc2n[nH]c(=S)n2CC)n[nH]c1=S	46.9*	-6.0	-1.3	-16.2	88.1*	5.6
N#C/C(N=Nc1ccccc1O)=N\Nc1ccccc1O	18.7	13.5	-7.1	/	/	/
COc1ccc(N2C(=O)/C(=C/c3cccs3)NC2=S)cc1	60.1*	-25.0	0.6	-4.6	39.5*	3.5
Cn1c(-c2cc(Br)ccc2O)n[nH]c1=S	48.4*	29.3	-4.8	-4.1	83.2*	-4.9
SMILES	A3G deaminase	PolyA inhibitor	APOBEC3A inh	NALP1 inh	A3G conf	UDG ctr A3G
CCCc1cc(-c2n[nH]c(=S)n2CC)cs1	43.0*	-17.9	-5.0	-14.1	78.6*	-5.2
COc1cc(C2/C(=C(\O)c3cc(C)ccc3C)C(=O)C(=O)N2CCN(C)C)ccc1O (stereo not given)	-4.8	-0.3	-1.7	13.1	/	/
COC(=O)c1[nH]c2cc(OC)c(OC)cc2c1NC(=O)CN1C[C@H]2C[C@@H](C1)c1cccc(=O)n1C2	-8.2	/	-5.1	/	/	/
CCOc1ccc(Nc2nc3ccccc3n2C)cc1	-15.7	-16.0	-3.7	/	/	/
N#CC1=C2SCC(O)(c3ccccc3)N2C(=O)CC1c1cccs1 (stereo not given)	/	/	/	-13.5	/	/
O=C(CCOc1ccccc1)Nc1ccnn1C1CCN(Cc2ccccc2)CC1	-8.1	3.0	-1.3	-0.3	/	/
CCc1cc(-c2n[nH]c(=S)n2CC)cs1	52.0*	-14.8	-2.6	18.0	82.7*	0.1
Cc1cccc(/C=N/n2c(-c3ccccc3)n[nH]c2=S)c1O	28.3	5.6	-4.5	-39.6	/	/
O=C(COC(=O)COc1ccc(Cl)cc1)Nc1ncc(Br)s1	-4.1	/	1.6	/	/	/
COc1ccc(OCC(=O)Nn2c(-c3ccc(OC)cc3)nc3ccccc3c2=O)cc1	2.9	4.7	2.5	19.3	/	/
NC(=O)CSc1nc2cc(S(=O)(=O)N3CCOCC3)ccc2o1	42.7*	/	3.1	/	24.0*	-2.5
CCn1ncc(/C=N\NC(=O)c2ccc3c(c2)c(C)c(C)n3Cc2ccccc2)c1C	70.4*	16.2	-3.0	33.9	-0.3	-4.5
Cc1ccc(CN(C)CC(=O)Nc2ccccc2C(=O)NC2CC2)o1	-8.0	/	-3.9	/	/	/
COc1cc(N=c2ssnc2Cl)c(OC)cc1Cl	66.8*	-14.9	1.7	1.8	82.5*	-2.7
CCc1nc2ccccc2c(C(=O)OCc2nc3ccccc3c(=O)[nH]2)c1C	-5.4	/	-0.3	/	/	/
COc1ccc(C(CC(=O)N2CCN(c3ccccc3)CC2)c2c(OC)cc(OC)c3c(-c4ccccc4)cc(=O)oc23)cc1 (stereo not given)	/	/	/	5.5	/	/
COc1cccc(CN2CCN(Cc3[nH]c4ccccc4c3C)CC2CCO)c1 (stereo not given)	51.5*	13.5	-2.0	-2.8	-7.9	-7.8
Cc1cc(OCC(=O)N2CCC(C(=O)O)CC2)c2c(C)cc(=O)oc2c1	-8.7	6.5	-6.2	6.5	/	/
Cc1ccc(C(=O)NNC(=O)CSc2nnc3c(n2)[nH]c2ccc(F)cc23)cc1	56.5*	21.3	17.6	13.3	64.3*	0.2
O=[N+]([O-])c1ccccc1/C=N/n1c(-c2ccccc2)n[nH]c1=S	51.3*	21.8	-9.5	-2.2	80.6*	-4.7
COc1cc(C(=S)N2CCN(c3cccc(Cl)c3)CC2)ccc1O	49.8*	7.8	-1.4	-10.0	39.9*	-4.0
CC(=O)c1ccccc1NS(=O)(=O)c1ccccc1Cl	1.2	-2.1	0.3	-2.0	/	/
C/C(=N\NC(=O)c1cccc(N/N=C(\C)c2cc(O)ccc2O)c1)c1cc(O)ccc1O	44.7*	-0.5	-1.0	-16.4	11.9	3.7
Cc1cc(C)c2c(=O)cc(C(F)F)oc2c1	-0.1	-5.9	0.0	-18.2	/	/
S=c1[nH]nc(-c2ccco2)n1C1CCCCC1	43.7*	8.2	-2.4	-22.7	84.3*	0.5
CC(=O)O[C@H]1C[C@@]2(O)[C@@H](OC(=O)c3ccccc3)C3[C@@](C)([C@@H](O)C[C@H]4OC[C@@]34OC(C)=O)[C@@H](O)[C@H](OC(C)=O)C(=C1C)C2(C)C (stereo not given in full)	-3.0	6.3	6.6	12.6	/	/
O=C(O)c1ccccc1C(=O)Nc1n[nH]c(=S)s1	64.2*	-11.6	1.8	-15.3	44.3*	-2.4
